High-throughput results as filed in PubChem BioAssay.
KB-V1 MDR tox: qHTS assay for MDR1-selective chemotherapeutics: Primary screen using the drug-selected MDR subline cells KB-V1. KB-V1 MDR cells viability, CellTiter-Glo, 72 h. Potency, µM (top dose mostly 46.1 µM), actives largely listed as cytotoxic. actives 3.4% (n = 400,000). AID 1347076, 2019; note: nearly all actives have a fitted effect of over 60% in size
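In this primary screen, KB-V1 cells overexpressing P-gp are incubated with library compounds (lowest to highest concentration) for 72 h at 37 degrees C before a luminescent ATP viability read.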
HT1080 IDH1KD tx: qHTS for induction of synthetic lethality in tumor cells producing 2HG: qHTS for the HT-1080-IDH1KD cell line. HT-1080 IDH1 knockdown viability, ATP luminescence, 48 h. Potency, µM (titrated, usually from 46.1 µM), usual class: cytotoxic. actives 2% (n = 360,000). AID 686971, 2013
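IDH1KD HT-1080 cells, 750/well, RPMI + 5% FBS; compound pinned after 2 h settling; 48 h, 37 °C; CellTiter-Glo luminescence; % activity normalised to DMSO and no-cell wells; curves fitted, classed by r2 and efficacy.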
KB-3-1 tox: qHTS assay for MDR1-selective chemotherapeutics: Primary screen using the parental adenocarcinoma cell KB-3-1; KB-3-1 viability, CellTiter-Glo ATP luminescence, 72 h; Potency, µM (titrated, usually from 46.1 µM), usual class: cytotoxic; actives 1.4% (n = 400,000); AID 1347075, 2019; note: nearly all actives have a fitted effect of over 60% in size
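Viability of parental KB-3-1 cells, measured by CellTiter-Glo luminescence, followed a 72 h incubation at 37 °C with pinned compounds in phenol-red-free DMEM containing 10% FBS.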
MCF10A rerep: A quantitative high throughput screen for small molecules that induce DNA re-replication in MCF 10a normal breast cells; MCF 10A DNA re-replication, Hoechst nuclear intensity, 48 h; Potency, µM (highest dose often 46.1 µM), most hits filed as activators; actives 2.9% (n = 350,000); note: nearly all actives have a fitted effect of over 50% in size
SW480 rerep: A quantitative high throughput screen for small molecules that induce DNA re-replication in SW480 colon adenocarcinoma cells; SW480 DNA re-replication, Hoechst DNA content imaging, 48 h; Potency, µM (highest dose often 46.1 µM), usual class: activators; actives 1.8% (n = 340,000); note: nearly all actives have a fitted effect of over 55% in size
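First, 250 cells per well were seeded. Next, compound or vehicle (23 nL) was pinned in, plates sat 48 hr at 37 C. Finally Hoechst was added for 40 min before fluorescence scanning.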
HT1080-NT tox: qHTS for induction of synthetic lethality in tumor cells producing 2HG: qHTS for the HT-1080-NT fibrosarcoma cell line | HT-1080-NT fibrosarcoma viability, CellTiter-Glo ATP luminescence, 48 h | AID 686970, 2013 | Potency, µM (highest dose often 46.1 µM), most hits filed as cytotoxic | actives 1.6% (n = 360,000);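 note: NT is the 2HG producing partner of a matched IDH1 knockdown line; nearly all actives have a fitted effect of over 55% in size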
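Compounds were tested in concentration-response format on HT-1080-NT cells for 48 hours at 37 degrees C. Cell viability came from CellTiter-Glo luminescence; curves were classified by r2, response magnitude and activity.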
Each line names hits and unclear results; the compound was inactive in the other large screens. Shown are actives, neighbours in structure and some others; about 7.9% of the full set was active somewhere. Calls come from the whole dose curve; as a rule, active = well fitted curve in the direction sought with a large enough effect; inconclusive = small, poorly fitted or top-dose-only effect, or another doubt; inactive = no such curve, though single readings can be large; an effect the other way counts as inactive or inconclusive.

CCOc1ccc(Nc2cc(C)nc3ccc(C)cc23)cc1	KB-V1 MDR tox inconclusive, HT1080 IDH1KD tx inconclusive, KB-3-1 tox inconclusive, HT1080-NT tox 29µM
c1ccc(Cc2nn3c(Cn4nnc5ccccc54)nnc3s2)cc1	KB-V1 MDR tox 23µM
O=c1c2cc3c(cc2nc2sc(Nc4cccc([N+](=O)[O-])c4)nn12)OCO3	none (no result: HT1080 IDH1KD tx, MCF10A rerep, SW480 rerep, HT1080-NT tox)
O=Cc1s/c(=N\S(=O)(=O)c2ccccc2)n(CCCCl)c1Cl	HT1080 IDH1KD tx 7.31µM, KB-3-1 tox inconclusive, MCF10A rerep inconclusive, SW480 rerep 8.2µM, HT1080-NT tox 7.31µM
COc1cccc(C2C=C(c3ccc(Br)s3)Nc3ncnn32)c1OC (stereo not given)	KB-V1 MDR tox 5.2µM, KB-3-1 tox inconclusive
Cc1ccc(C)c(-n2cc(CNCCCn3cccn3)c(-c3ccccc3)n2)c1	HT1080 IDH1KD tx inconclusive, MCF10A rerep inconclusive, SW480 rerep 16.4µM, HT1080-NT tox 20.6µM
CCOc1ccccc1/C=C/c1nc2ccccc2[nH]c1=O	HT1080 IDH1KD tx inconclusive, MCF10A rerep inconclusive, SW480 rerep 23µM
COc1cc(/C=C/C(=O)OCC(=O)N2CCN(S(=O)(=O)c3ccc(C)cc3C)CC2)cc(Cl)c1OC	none
COCCNC(=S)N/N=C/c1c2ccccc2cc2ccccc12	MCF10A rerep 14.6µM, SW480 rerep 18.4µM
COc1ccc(C(=O)NCc2ccc3c(c2)OCO3)cc1S(=O)(=O)N1CCCC1	none
O=C(Cn1nc(-c2nn(CC(=O)c3ccccc3)c3[n+]2CCCCC3)[n+]2c1CCCCC2)c1ccccc1	KB-V1 MDR tox inconclusive
Nc1nc(Nc2ccccc2)nc2ccccc12	KB-V1 MDR tox inconclusive, HT1080 IDH1KD tx 21µM, KB-3-1 tox inconclusive, HT1080-NT tox inconclusive
Cc1c(C#N)c(N)nc2c3c(sc12)NC(=O)CC3c1ccc(Cl)cc1 (stereo not given)	KB-V1 MDR tox inconclusive, HT1080 IDH1KD tx 16µM, MCF10A rerep inconclusive, HT1080-NT tox 21µM (no result: SW480 rerep)
Nc1ccccc1C(=O)NNC1=C(C(=O)C(F)(F)F)CCC1	HT1080 IDH1KD tx inconclusive, KB-3-1 tox inconclusive, SW480 rerep inconclusive
CCNC(=O)c1cc2c(=O)n3cccc(C)c3nc2n(Cc2ccc(C)cc2)c1=N	KB-V1 MDR tox inconclusive, KB-3-1 tox inconclusive, MCF10A rerep inconclusive, SW480 rerep 2.1µM
Cc1cc(C)nc(Nc2ncc(O)n2-c2ccc(C)c(C)c2)n1	KB-V1 MDR tox 12µM, HT1080 IDH1KD tx inconclusive
CN(Cc1c(F)cccc1Cl)C(=O)c1ccc(NC(=O)CC2SC(N3CCCC3)=NC2=O)cc1 (stereo not given)	none
Cc1cccc(NC(=O)c2cccc(Cn3cc(Br)c([N+](=O)[O-])n3)c2)c1C	KB-V1 MDR tox 12µM, KB-3-1 tox inconclusive
CCc1ccc(N(CC(=O)NC2CCCC2)C(=O)CCC(=O)Nc2ccccn2)cc1	KB-V1 MDR tox inconclusive
COc1cc2nc(N3CCOCC3)nc(NC3CC3)c2cc1OC	none (no result: KB-V1 MDR tox, KB-3-1 tox, MCF10A rerep, SW480 rerep)
c1ccc(-c2nn3c(Cn4nnc5ccccc54)nnc3s2)nc1	KB-V1 MDR tox 18µM
Cc1cc(=O)oc(C)c1C(=O)OC(C(=O)c1ccccc1)c1ccccc1 (stereo not given)	KB-V1 MDR tox 23µM, MCF10A rerep inconclusive
O=C(Nc1ccccc1)C1CCN(C(=O)c2ccco2)CC1	none
COc1ccc(OC)c(CC(=O)N2CCc3cc(OC)c(OC)cc3C2)c1	KB-V1 MDR tox inconclusive
COc1cc(OC)cc(C(=O)Nc2cc3c(cc2N2CCOCC2)n(C)c(=O)n3C)c1	none (no result: HT1080 IDH1KD tx, MCF10A rerep, SW480 rerep, HT1080-NT tox)
C=Cc1ccc(CC2(C)C(=O)Nc3ccc(-c4cccnc4)cc32)cc1 (stereo not given)	KB-V1 MDR tox inconclusive, KB-3-1 tox inconclusive, HT1080-NT tox inconclusive (no result: MCF10A rerep, SW480 rerep)
COc1ccc(CNC(=O)c2ccc3nc(C)c(N(C)Cc4ccc(NC(C)=O)cc4)n3c2)cc1	none (no result: MCF10A rerep, SW480 rerep)
O=C(NCCSc1c(-c2ccc(Br)cc2)[nH]c2ccccc12)c1ccc(S(=O)(=O)N2CCOCC2)cc1	none (no result: HT1080 IDH1KD tx, MCF10A rerep, SW480 rerep, HT1080-NT tox)
COC(=O)[C@@]1(Cc2ccc(F)cc2)[C@H]2c3cc(C(=O)N4CCCC4)n(Cc4ccc(C)c(F)c4F)c3C[C@H]2CN1C(=O)c1ccccc1	KB-V1 MDR tox 23µM, HT1080 IDH1KD tx inconclusive, KB-3-1 tox inconclusive, HT1080-NT tox inconclusive (no result: MCF10A rerep, SW480 rerep)
C=CC[C@H](CC(=O)N(CCO)Cc1ccccc1)C(=O)NCCOC(=O)[C@H](CC=C)CC(=O)OC(C)(C)C	none
O=C(CCCN1C(=O)/C(=C\c2cccc(Br)c2)SC1=S)Nc1cccnc1	HT1080 IDH1KD tx 13µM, MCF10A rerep 8.2µM, HT1080-NT tox 16µM
CCNC(=S)NNC(=O)c1cc(-c2cccc(OCC)c2)nc2ccccc12	HT1080-NT tox inconclusive
COc1ccccc1C(=O)Nc1ccc(N2CCN(C(C)=O)CC2)cc1	none
COc1ccc(C2=NN(c3nc(-c4ccccc4)c(CC(=O)O)s3)C(c3ccco3)C2)cc1 (stereo not given)	MCF10A rerep 20.6µM, SW480 rerep inconclusive
OC(C1=CC(=Cc2ccncc2)c2ccccc21)c1ccncc1 (stereo not given)	KB-V1 MDR tox inconclusive, HT1080-NT tox 3.3µM
CCN(CC)C(=O)c1sc(NC(=O)c2cccnc2)c(C(=O)OC)c1C	none
COc1cc(CNC(=O)c2ccc3c(c2)S(=O)(=O)c2ccccc2C3=O)cc(OC)c1	none
O=C1/C(=C\c2cc(Cl)c(O)c(Cl)c2)SC(=S)N1Cc1ccccc1	KB-V1 MDR tox 3.66µM, HT1080 IDH1KD tx inconclusive, KB-3-1 tox inconclusive, MCF10A rerep 2.06µM, SW480 rerep inconclusive, HT1080-NT tox inconclusive
CC1Cc2cc(-c3csc(NC(=O)Cc4cccs4)n3)ccc2N1S(C)(=O)=O (stereo not given)	KB-V1 MDR tox 2.59µM, HT1080 IDH1KD tx inconclusive, KB-3-1 tox 3.26µM, MCF10A rerep inconclusive
Cc1ccc(NC(=S)N(CCCN2CCCC2)Cc2cccn2Cc2ccc(Cl)cc2)cc1C	KB-3-1 tox inconclusive, MCF10A rerep inconclusive
Cn1c(C(=O)N(Cc2ccccc2)Cc2ccccn2)cc2sccc21	HT1080 IDH1KD tx inconclusive, HT1080-NT tox inconclusive
CC(C)[C@H](NC(=O)c1ccccc1Cl)C(=O)OCc1cc([N+](=O)[O-])cc2c1OCOC2	KB-V1 MDR tox 21µM
COc1ccc(CCN2CC(C(=O)N3CCCCCC3)CCC2=O)cc1 (stereo not given)	KB-3-1 tox inconclusive
COc1cccc(NC(=O)c2sc3nc(N4CCOCC4)c4c(c3c2N)CC(C)(C)OC4)c1	none (no result: HT1080 IDH1KD tx, MCF10A rerep, SW480 rerep, HT1080-NT tox)
